Screening results deposited in PubChem BioAssay by National Center for Advancing Translational Sciences (NCATS).
Pf growth 48h: inhibits P. falciparum growth in the first generation, 48 h; AID 504832; actives 5.9% (n = 310,000); P. falciparum luciferase growth in erythrocytes, 48 h; Potency, µM (series often up to 28.7 µM), actives largely listed as inhibitors
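Luciferase-expressing parasites in RBCs, 2% Hct / 0.1% parasitemia final; RPMI 1640 + 0.5% Albumax; 37 C, 5% CO2, one generation; luminescence read-out, lower signal = inhibition.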
CHX counter: affects cycloheximide protein synthesis inhibition readout, counter-screen | AID 2314 | actives 12% (n = 300,000) | cell reporter, cycloheximide protein synthesis inhibition counterscreen | max response, %; in the data active means max response mostly above about 13%, no sharp cut-off; inactive means mostly below about 14%; further: read at 38.3 µM for the half of the compounds with a filed dose
Pf growth 96h: P. falciparum growth inhibition at 96 hour, primary screen for plastid delayed-death inhibitors; P. falciparum luciferase reporter growth, 96 h; Potency, µM (titrated, usually from 28.7 µM), most hits filed as inhibitors; actives 6.9% (n = 320,000); AID 504834
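Compounds incubated with erythrocytes infected by luciferase-expressing P. falciparum (2% hematocrit, 0.05% parasitemia final) for 96 hours, 37 C in 5% CO2. Growth inhibition scored as decreased luciferase luminescence.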
Shiga inhibitor: blocks Shiga toxin action in Vero cells; Vero cells, Shiga toxin protein synthesis inhibition reporter; inhibition, % at 38.7 µM; actives 9.2% (n = 290,000); in the data active means inhibition mostly above about 28%, no sharp cut-off; inactive means mostly below about 43%
HCMV antiviral: blocks human cytomegalovirus replication; AID 1259415; actives 4.5% (n = 410,000); HFF cells, HCMV-luciferase reporter, 72 h; active compounds read low; activity change, negative = inhibition, % at 57.5 µM; in the data active means activity change below about -60%; inconclusive means no clear call, values can overlap the other calls; inactive means above about -39%
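Luciferase read-out from HCMV-luciferase-infected HFFs (MOI 1 PFU/cell) 72 h post infection at 37C; compounds added after 16 h cell attachment; activity normalized between buffer-only basal and Salinomycin (10uM) inhibitor controls.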
Of the large screens only hits and unclear results are named; the others gave an inactive call. Sampled rows, rich in hits. Any-hit rate of the full collection: about 20%. Unless noted, the call rests on the fitted dose curve; in most records, active means well fitted inhibition curve with a large enough effect; inconclusive means small, poorly fitted or top-dose-only effect, or another doubt; inactive means no such curve, though single readings can be large or run the other way.

O=C1CSC(c2cn(-c3ccccc3)nc2-c2cc3ccccc3oc2=O)N1Cc1ccco1 (configuration not stated)	Pf growth 48h 10µM, Pf growth 96h inconclusive
COc1cc(/C=C2\SC(=Nc3ccc(O)cc3)NC2=O)cc(OC)c1OC	Pf growth 48h inconclusive, Pf growth 96h inconclusive
S=C1NC[C@H](c2ccccc2)N1CC1CCCCC1	Pf growth 48h inconclusive, Pf growth 96h 8.3µM, HCMV antiviral inconclusive
COc1cccc(CC(=O)OCC(=O)NNC(=O)c2ccc([N+](=O)[O-])cc2)c1	none
O=C(NCc1cc(F)ccc1F)C1CCC(=O)N(C2CCCCCC2)C1 (configuration not stated)	CHX counter 35, Shiga inhibitor 86
Cn1c(=O)[nH]c2cc(-c3noc(-c4ccc(Br)cc4)n3)ccc21	none (no result: Pf growth 48h, CHX counter, Pf growth 96h, Shiga inhibitor)
O=C(CN1C(=O)CCC1=O)Nc1nc(-c2cccs2)cs1	none
COc1cccc(N/C(=N/C(=S)Nc2ccc(C)cc2C)Nc2nc(C)cc(C)n2)c1	Pf growth 48h 4.1µM, Pf growth 96h 3.3µM
COc1cc(C2NC(=O)N(C)C3=C2C(=O)CCC3)cc(OC)c1OC (configuration not stated)	none
c1coc(-c2cc3nc(NC4CCCCC4)ccn3n2)c1	none (no result: Pf growth 48h, CHX counter, Pf growth 96h, Shiga inhibitor)
O=C(CN1CCCC1c1cccs1)N1CCN(S(=O)(=O)c2ccccc2)CC1 (configuration not stated)	Pf growth 96h inconclusive (no result: CHX counter, Shiga inhibitor)
O=C(COC(=O)Cc1ccccc1F)Nc1ccc(SC(F)F)cc1	Pf growth 96h inconclusive
Cc1cc(-c2csc(NCc3ccccc3)n2)c(C)n1C	Pf growth 96h inconclusive (no result: HCMV antiviral)
COc1ccc2[nH]c(C)c(CCNS(=O)(=O)c3cc(F)ccc3OC)c2c1	none (no result: Pf growth 48h, CHX counter, Pf growth 96h, Shiga inhibitor)
O=C(NCCOc1ccc(Cl)cc1)c1ccc2ccccc2n1	CHX counter 9.3
Cc1ccc(S(=O)(=O)N(C)Cc2cc3cc(C)ccc3[nH]c2=O)cc1	Pf growth 96h inconclusive
CCOc1ccc(CN(C)CC(O)COC(c2ccc(OC)cc2)c2ccc(OC)cc2)cc1 (configuration not stated)	Pf growth 48h 10.4µM, Pf growth 96h 10.4µM
O=C(Nn1cnc2ccccc2c1=O)c1ccc([N+](=O)[O-])cc1	none
COc1ccc(Cn2c(-c3ccco3)nc3c(c(=O)c4ccccc4n3C)c2=O)cc1	HCMV antiviral inconclusive
COc1ccc(Oc2c(-c3ccc(O)cc3O)n[nH]c2C)cc1	none
COC(=O)CSc1ncnc2scc(-c3ccccc3)c12	none
C/C(=N\NC(=O)c1c([N+](=O)[O-])c(C)nn1C)c1ccc(NC(=O)c2ccc(C)o2)cc1	CHX counter 25, Shiga inhibitor 51
CCc1cccc(C)c1NC(=O)C(CC)n1nc(C)c2c(C)n(-c3ccccc3)nc2c1=O (configuration not stated)	none (no result: Pf growth 48h, CHX counter, Pf growth 96h, Shiga inhibitor)
CCOC(=O)c1[nH]c(C)c(C(=O)OCCOc2cccc(C)c2)c1C	Pf growth 48h 7.4µM, CHX counter 22, Pf growth 96h 2.6µM
COc1ccc(S(=O)(=O)NC(C)C(=O)NCc2ccc3c(c2)OCO3)cc1OC (configuration not stated)	none
Cc1ccc(C(=O)N(C)c2nnc(-c3ccncc3)s2)cc1	CHX counter 15, Shiga inhibitor 58
O=C(COc1ccc(Cl)cc1Cl)NC1CCSC1=O (configuration not stated)	CHX counter 40, Shiga inhibitor 131 (no result: Pf growth 96h)
Cc1ccc(CSC2=Nc3sccc3C3=NC(=O)CN23)cc1	Pf growth 48h 12µM, Pf growth 96h inconclusive
CCN1CCCC1CN(Cc1cc2cc(OC)ccc2[nH]c1=O)C(=O)NCc1ccccc1 (configuration not stated)	none
COc1ccc(S(=O)(=O)NCCC(=O)NC(C)c2ccccc2)cc1 (configuration not stated)	Pf growth 96h 7.38µM
CC1(C(=O)NCC2CC2)C=CC2(CCCCC2)N1C(=O)c1ccccc1 (configuration not stated)	CHX counter 66, Pf growth 96h inconclusive, Shiga inhibitor 49 (no result: HCMV antiviral)
O=C(NCCO)c1ccc2c3n(nc2c1)-c1ccccc1CO3	CHX counter 39, Shiga inhibitor 44
Cc1ccc(S(=O)(=O)N2CCN(C(=O)c3ccc(S(=O)(=O)N4CCCC4)cc3)CC2)cc1	Pf growth 48h inconclusive, Pf growth 96h 7.38µM
O=C(CCn1ccnc1)Nc1nc2ccccc2[nH]1	none
CCSc1nnc(-c2ccc(OC)cc2)o1	CHX counter 56.1, Shiga inhibitor 97.8
O=C(CCNC(=O)c1ccccc1Cl)Nc1nccs1	none (no result: HCMV antiviral)
CCCc1cc(N2CCN(C(=O)c3ccco3)CC2)n2c(nc3ccccc32)c1C#N	Pf growth 48h 12µM, HCMV antiviral inconclusive (no result: Pf growth 96h)
Cc1ccc(C(=O)Nc2nn(C)c3cccc(F)c23)cc1	CHX counter 18.1
COc1ccc(C(C(=O)NC2CCCCC2)N(C(=O)CCCC(=O)Nc2ccccn2)c2ccc3c(c2)OCCO3)cc1 (configuration not stated)	Pf growth 48h inconclusive, Pf growth 96h 9.3µM
CCCCC(CC)CNC(=O)CCCc1nnc2n(CCC)c(=O)c3sccc3n12 (configuration not stated)	none (no result: Pf growth 48h, CHX counter, Pf growth 96h, Shiga inhibitor)
CCCOc1ccc(C(=O)N(Cc2ccc(N(C)C)cc2)CC2CCCO2)cc1 (configuration not stated)	none (no result: Pf growth 48h, CHX counter, Pf growth 96h, Shiga inhibitor)
O=C(COCc1cc(-c2cccs2)on1)N1CCN(c2ccc(F)cc2)CC1	none (no result: Pf growth 48h, CHX counter, Pf growth 96h, Shiga inhibitor)
Cc1ccc(C(=O)OCC(=O)N2CCCCCC2)c(O)c1	none (no result: CHX counter, Shiga inhibitor)
O=C(Cc1ccccc1F)Nc1nc(-c2ccc(F)c(F)c2)cs1	CHX counter 19, Shiga inhibitor 62
CCOC(=O)C(=O)N1CCC(Cc2ccccc2)CC1	none
CCOC(=O)c1nc(NNC(C)=O)sc1C	none
c1ccc(OCCn2c(COc3ccccc3)nc3ccccc32)cc1	none (no result: Pf growth 48h, CHX counter, Pf growth 96h, Shiga inhibitor)
C#CCNC(=O)/C=C/c1ccc(C)cc1	CHX counter 36
O=c1c2ccccc2oc2ccc(NCCCN3CCOCC3)cc12	CHX counter 35.6, Shiga inhibitor 43.3
O=C(Nc1cc(F)ccc1F)N1CCN(c2ccnc3cc(Cl)ccc23)CC1	Pf growth 48h inconclusive, Pf growth 96h inconclusive, HCMV antiviral -83
Cc1ccc(-n2ncc3c(NCCCc4ccccc4)ncnc32)cc1	none (no result: Pf growth 48h, CHX counter, Pf growth 96h, Shiga inhibitor)
CC(NC(=O)c1ccco1)C12CC3CC(CC(C3)C1)C2 (configuration not stated)	Pf growth 48h inconclusive, Pf growth 96h inconclusive (no result: CHX counter, Shiga inhibitor)
OC(CNC1CCCCCC1)COc1cccc2ccccc12 (configuration not stated)	Pf growth 48h 1.7µM, Pf growth 96h 2.1µM
COc1ccc(-c2cc(C(=O)Nc3cc(C)on3)no2)cc1	Pf growth 96h inconclusive
Cc1ccc(NC(=O)CN2C(=O)C3(SCC(=O)N3c3cccc(Cl)c3)c3ccccc32)cc1C (configuration not stated)	HCMV antiviral -65 (no result: Pf growth 48h, CHX counter, Pf growth 96h, Shiga inhibitor)
Cc1ccc(-c2nnc(Nc3ccc(Br)cc3)c3ccccc23)cc1S(=O)(=O)N1CCCCC1	none (no result: Pf growth 48h, CHX counter, Pf growth 96h, Shiga inhibitor)
CN(C)C(=S)SC(=S)N(C)C	Pf growth 48h 5.4µM, Pf growth 96h 3.4µM (no result: HCMV antiviral)
CC1CCN(C(=O)c2cnn(-c3cccc(Cl)c3)c2C2CCN(C(=O)OC(C)(C)C)CC2)CC1	none (no result: Pf growth 48h, CHX counter, Pf growth 96h, Shiga inhibitor)
COC(=O)c1sc(NC(=O)CSc2nc3cccnc3n2C)nc1C	none
CC12CCC(C(=O)NC(c3ccccc3)c3ccccc3)(OC1=O)C2(C)C (configuration not stated)	Pf growth 96h 13µM (no result: Pf growth 48h)
